# Results taken from PubChem BioAssay AID1159580 (chemical genetic matrix, 2015).
# Values joined by “and” are separate entries in the source; they are usually repeats but may differ in a detail not shown here. Equal values may be shown once. Among all 5,500 compounds or so, about 2,000 (36%) were called active. Another 18% or so got no clear call; they are omitted. This is one part of the list. A number with no mark means an inactive call. Cut-off read from the data, not from the text of the source: active = normalized growth mostly below about 0.91 (no sharp cut-off); inconclusive = no clear call, values can overlap the other calls; inactive = mostly above about 0.92.
# Assay: chemical genetic growth profiling, strain panel (AID 1159580);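 note: tested at 20 µM; growth read once vehicle control cultures reached saturation at 30 °C; 1 = growth at the plate median or of vehicle wells; lower values mean less growth of the strain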
# Settings: S. cerevisiae deletion strains, growth OD
# [1] = locus YAL013W, strain DEP1, active compounds read low
# [2] = locus YBR229C, strain ROT2, active compounds read low
# [3] = locus YDL101C, strain DUN1, active compounds read low
# [4] = locus YDR150W, strain NUM1, active compounds read low
# [5] = locus YEL061C, strain CIN8, active compounds read low
# [6] = locus YGR052W, strain FMP48, active compounds read low
# [7] = locus YGR078C, strain PAC10, active compounds read low
# [8] = locus YHR030C, strain SLT2, active compounds read low
# [9] = locus YHR079C, strain IRE1, active compounds read low
# [10] = locus YHR082C, strain KSP1, active compounds read low
# [11] = locus YHR087W, strain rtc3, active compounds read low
# [12] = locus YJL095W, strain BCK1, active compounds read low
# [13] = locus YJR043C, strain POL32, active compounds read low
# [14] = locus YJR066W, strain TOR1, active compounds read low
# [15] = locus YJR075W, strain HOC1, active compounds read low
# [16] = locus YKL203C, strain TOR2, active compounds read low
# [17] = locus YLR039C, strain RIC1, active compounds read low
# [18] = locus YLR058C, strain SHM2 (second series), active compounds read low
# [19] = locus YLR085C, strain ARP6, active compounds read low
# [20] = locus YLR113W, strain HOG1, active compounds read low
# [21] = locus YLR262C, strain YPT6, active compounds read low
# [22] = locus YML094W, strain GIM5, active compounds read low
# [23] = locus YMR219W, strain ESC1, active compounds read low
# [24] = locus YNL153C, strain GIM3, active compounds read low
# [25] = locus YNL183C, strain NPR1, active compounds read low
# [26] = locus YNL207W, strain RIO2, active compounds read low
# [27] = locus YNL298W, strain CLA4 (second series), active compounds read low
# [28] = locus YNL322C, strain KRE1, active compounds read low
# [29] = locus YNR030W, strain Alg12, active compounds read low
# [30] = locus YOR119C, strain RIO1, active compounds read low
# [31] = locus YOR231W, strain MKK1, active compounds read low
# [32] = locus YPL055C, strain LGE1, active compounds read low
# [33] = locus YPL241C, strain CIN2, active compounds read low
# [34] = locus YPL256C, strain CLN2, active compounds read low
# [35] = locus YPR135W, strain CTF4, active compounds read low
structure (smiles),measurement,setting,value
O=S(=O)(Nc1ccc(Oc2ccc(Cl)cc2)cc1)c1ccccc1,normalized growth,[1],0.219 (active)
same,normalized growth,[2],0.923 (active)
same,normalized growth,"locus YCL061C, strain MRC1, active compounds read low",0.851 (active)
same,normalized growth,[3],0.911
same,normalized growth,[4],0.518 (active)
same,normalized growth,[5],0.51 (active)
same,normalized growth,[6],0.122 (active)
same,normalized growth,[7],0.901 (active)
same,normalized growth,[8],0.114 (active) and 0.113 (active)
same,normalized growth,[9],0.199 (active)
same,normalized growth,[10],0.137 (active)
same,normalized growth,[11],0.866 (active)
same,normalized growth,[12],0.108 (active)
same,normalized growth,[13],0.843 (active)
same,normalized growth,[14],0.206 (active)
same,normalized growth,[15],0.899
same,normalized growth,[16],0.274 (active)
same,normalized growth,[17],0.293 (active)
same,normalized growth,[18],0.998
same,normalized growth,[19],0.247 (active)
same,normalized growth,[20],0.166 (active)
same,normalized growth,[21],0.117 (active)
same,normalized growth,[22],0.483 (active)
same,normalized growth,[23],0.925 (active)
same,normalized growth,[24],0.879 (active)
same,normalized growth,[25],0.154 (active)
same,normalized growth,[26],0.248 (active)
same,normalized growth,[27],0.321 (active)
same,normalized growth,[28],1.04
same,normalized growth,[29],0.191 (active)
same,normalized growth,[30],0.226 (active)
same,normalized growth,[31],0.159 (active)
same,normalized growth,[32],0.106 (active)
same,normalized growth,[33],0.341 (active)
same,normalized growth,[34],0.239 (active)
same,normalized growth,[35],0.309 (active)
O=c1c2cc(NS(=O)(=O)c3ccc(Cl)cc3)ccc2oc2ncccc12,normalized growth,[1],0.979
same,normalized growth,[2],1.02
same,normalized growth,[3],0.988
same,normalized growth,"locus YDL134C, strain PPH21, active compounds read low",1
same,normalized growth,[4],0.961
same,normalized growth,[5],1.04
same,normalized growth,[7],0.979
same,normalized growth,[8],0.998
same,normalized growth,[11],1.06
same,normalized growth,[13],0.976
same,normalized growth,[15],1.03
same,normalized growth,[17],1.03
same,normalized growth,[18],1.02
same,normalized growth,[19],1.04
same,normalized growth,[21],1.07
same,normalized growth,[22],1.08
same,normalized growth,[23],1.02
same,normalized growth,"locus YMR263W, strain SAP30, active compounds read low",0.991
same,normalized growth,[24],0.993
same,normalized growth,[27],0.997
same,normalized growth,[28],0.994
same,normalized growth,[29],1.02
same,normalized growth,[32],1.04
same,normalized growth,[33],1.01
same,normalized growth,[35],0.984
Cc1ccc(S(=O)(=O)Nc2ccc(Oc3ccc(F)cc3)cc2)cc1,normalized growth,"locus YAR019C, strain CDC15, active compounds read low",0.98
same,normalized growth,"locus YBL105C, strain PKC1, active compounds read low",0.977
same,normalized growth,"locus YBR135W, strain CKS1, active compounds read low",0.983
same,normalized growth,"locus YBR136W, strain MEC1, active compounds read low",0.985
same,normalized growth,"locus YBR160W, strain CDC28, active compounds read low",0.976
same,normalized growth,"locus YDL017W, strain CDC7, active compounds read low",0.985
same,normalized growth,"locus YDL028C, strain MPS1, active compounds read low",0.987
same,normalized growth,[3],0.982
same,normalized growth,"locus YDL108W, strain KIN28, active compounds read low",0.977
same,normalized growth,"locus YDL132W, strain cdc53, active compounds read low",0.974
same,normalized growth,"locus YDL214C, strain PRR2, active compounds read low",0.907
same,normalized growth,"locus YDR052C, strain DBF4, active compounds read low",0.979
same,normalized growth,"locus YDR054C, strain cdc34, active compounds read low",0.975
same,normalized growth,"locus YDR226W, strain ADK1, active compounds read low",0.983
same,normalized growth,"locus YDR477W, strain SNF1, active compounds read low",0.927
same,normalized growth,"locus YER123W, strain YCK3, active compounds read low",0.866
same,normalized growth,"locus YER133W, strain GLC7, active compounds read low",0.93
same,normalized growth,"locus YFL009W, strain cdc4, active compounds read low",0.983
same,normalized growth,"locus YFL029C, strain CAK1, active compounds read low",0.977
same,normalized growth,"locus YFR003C, strain YPI1, active compounds read low",0.979
same,normalized growth,"locus YFR019W, strain FAB1, active compounds read low",0.95
same,normalized growth,"locus YFR028C, strain CDC14, active compounds read low",0.972
same,normalized growth,"locus YGR040W, strain KSS1, active compounds read low",0.915
same,normalized growth,[6],0.91
same,normalized growth,"locus YGR092W, strain DBF2, active compounds read low",0.839
same,normalized growth,[8],0.767 (active)
same,normalized growth,[9],0.876
same,normalized growth,[10],0.895
same,normalized growth,"locus YHR205W, strain SCH9, active compounds read low",0.926
same,normalized growth,"locus YIL147C, strain SLN1, active compounds read low",0.992
same,normalized growth,[12],0.9
same,normalized growth,"locus YJL128C, strain PBS2, active compounds read low",0.946
same,normalized growth,"locus YJL157C, strain FAR1, active compounds read low",0.908
same,normalized growth,"locus YJR016C, strain ILV3, active compounds read low",0.981
same,normalized growth,"locus YJR066W, strain TOR1 (second series), active compounds read low",0.892
same,normalized growth,[14],0.968
same,normalized growth,"locus YKL048C, strain ELM1, active compounds read low",0.934
same,normalized growth,"locus YKL067W, strain YNK1, active compounds read low",0.905
same,normalized growth,"locus YKL101W, strain HSL1, active compounds read low",0.887
same,normalized growth,"locus YKL193C, strain SDS22, active compounds read low",0.978
same,normalized growth,[16],0.979
same,normalized growth,[20],0.739 (active)
same,normalized growth,"locus YLR133W, strain CKI1, active compounds read low",0.916
same,normalized growth,"locus YLR403W, strain SFP1, active compounds read low",0.914
same,normalized growth,"locus YML070W, strain DAK1, active compounds read low",0.868
same,normalized growth,"locus YMR001C, strain CDC5, active compounds read low",0.986
same,normalized growth,"locus YMR205C, strain PFK2 (second series), active compounds read low",0.918
same,normalized growth,"locus YMR277W, strain FCP1, active compounds read low",0.985
same,normalized growth,"locus YNL006W, strain LST8, active compounds read low",0.996
same,normalized growth,"locus YNL020C, strain ARK1, active compounds read low",0.898
same,normalized growth,"locus YNL161W, strain CBK1, active compounds read low",0.978
same,normalized growth,[25],0.836
same,normalized growth,[26],0.985
same,normalized growth,"locus YNL222W, strain SSU72, active compounds read low",0.969
same,normalized growth,"locus YNL307C, strain MCK1 (second series), active compounds read low",0.873
same,normalized growth,"locus YOL078W, strain AVO1, active compounds read low",0.978
same,normalized growth,"locus YOL136C, strain PFK27, active compounds read low",0.88
same,normalized growth,"locus YOR061W, strain CKA2, active compounds read low",0.898
same,normalized growth,[30],0.981
same,normalized growth,[31],0.849
same,normalized growth,"locus YOR329C, strain SCD5, active compounds read low",0.983
same,normalized growth,"locus YPL031C, strain PHO85, active compounds read low",0.913
same,normalized growth,"locus YPL153C, strain RAD53, active compounds read low",0.862
same,normalized growth,"locus YPL204W, strain HRR25, active compounds read low",0.896
same,normalized growth,"locus YPL209C, strain IPL1, active compounds read low",0.979
same,normalized growth,[34],0.815 (active)
same,normalized growth,"locus YPR025C, strain CCL1, active compounds read low",0.984
same,normalized growth,"locus YPR106W, strain ISR1, active compounds read low",0.965
same,normalized growth,"locus YPR111W, strain DBF20, active compounds read low",0.953
same,normalized growth,"strain NNK1, active compounds read low",0.969
same,normalized growth,"strain TSCII, active compounds read low",0.98
CCn1c(=O)c2[nH]c(-c3ccccc3)nc2n(CC)c1=O,normalized growth,"locus YAL040C, strain CLN3, active compounds read low",1
same,normalized growth,"locus YCL061C, strain MRC1 (second series), active compounds read low",0.997
same,normalized growth,"locus YDR363W, strain ESC2, active compounds read low",1.01
same,normalized growth,"locus YER002W, strain NOP16, active compounds read low",1.04
same,normalized growth,"locus YMR307W, strain GAS1, active compounds read low",0.992
same,normalized growth,"locus YNL175C, strain NOP13, active compounds read low",1.01
same,normalized growth,"locus YNL197C, strain WHI3, active compounds read low",1.01
same,normalized growth,"locus YNL224C, strain SQS1, active compounds read low",1
same,normalized growth,"locus YOR083W, strain WHI5 (second series), active compounds read low",1.01
same,normalized growth,[32],1
same,normalized growth,[33],1.01
